# High-throughput results: PubChem, several laboratories
# ADAM17 inh: ADAM17 inhibition, QFRET primary screen | P78536 | recombinant ADAM17, EDANS/DABCYL FRET peptide cleavage | inhibition, % at 6.95 µM | 370,000 compounds, 0.83% hits;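 active means inhibition above the mean of compounds lying between control limits plus 3 SD, set per campaign, cut at about 8.5% in these data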
# FGF22 binding: FGF22 (human) thermal shift binding; Q9HCT0; recombinant FGF22 thermal shift, SYPRO orange fluorescence; percent of sucrose octasulfate shift, DMSO zero; activity (Tm shift, normalised), % at 9.99 µM; 340,000 compounds, 1.5% hits; AID 651658;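 active means mean Tm shift, scaled 0 neutral to 100 positive control, at about 1.3% or above, every replicate too, limit read from the data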
# ADAM10 inh: inhibitors of human ADAM10 | O14672 | recombinant ADAM10, EDANS/DABCYL FRET peptide cleavage, 3 h | inhibition, % at 7 µM | 370,000 compounds, 0.62% hits | AID 720582;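 active means inhibition above a per-campaign cutoff equal to the mean of compounds falling between control-based bounds plus 3 SD, cut at about 20% in these data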
# Target sequence (O14672 214-748 limits assumed): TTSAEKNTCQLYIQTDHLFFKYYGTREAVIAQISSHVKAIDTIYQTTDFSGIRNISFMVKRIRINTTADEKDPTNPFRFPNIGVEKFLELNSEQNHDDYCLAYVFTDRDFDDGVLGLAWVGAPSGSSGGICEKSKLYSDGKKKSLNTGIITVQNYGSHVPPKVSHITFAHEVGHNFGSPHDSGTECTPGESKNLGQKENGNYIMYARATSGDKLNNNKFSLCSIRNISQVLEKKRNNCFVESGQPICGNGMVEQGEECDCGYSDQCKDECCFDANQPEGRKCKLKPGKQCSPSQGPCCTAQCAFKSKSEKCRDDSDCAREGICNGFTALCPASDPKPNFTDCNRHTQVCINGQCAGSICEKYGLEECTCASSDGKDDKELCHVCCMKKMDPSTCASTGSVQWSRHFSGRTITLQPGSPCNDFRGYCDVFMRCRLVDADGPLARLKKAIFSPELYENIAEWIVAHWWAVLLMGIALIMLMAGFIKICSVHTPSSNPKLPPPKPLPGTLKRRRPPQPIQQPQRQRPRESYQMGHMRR
# KLK7 zymogen act: activators of human kallikrein-7 zymogen | activation, % at 7 µM | P49862 | purified proKLK7, EDANS-DABCYL substrate fluorescence; 100% is mature enzyme control, 0% vehicle | 370,000 compounds, 0.9% hits;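 active means activation above the mean of all tested compounds plus 3 SD, computed per campaign excluding outliers beyond control limits, cut at about 13% in these data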
# rRNA inh HTS: inhibits bacterial ribosomal RNA function over humanized ribosomes | AID 720706 | GFP signal change (wild-type ribosome), % (no concentration beside the values) | E. coli WT GFP vs humanized-ribosome RFP mutants, fluorescence, 24 h; stronger effect = lower value; DMSO median 0, no signal -100 | 350,000 compounds, 1.6% hits;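 active means significant combined selectivity score with lowered wild-type GFP, culture density cut under 30%, mutant RFP and density less affected; inactive means any of these conditions unmet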
# Numbers stand for hits; – = inactive; · = no result given. Rows were chosen to be rich in hits. Some 3.8% of all compounds tested hit in one or more screens of this group.
SMILES,ADAM17 inh,FGF22 binding,ADAM10 inh,KLK7 zymogen act,rRNA inh HTS
Nc1ncncc1-c1ccc(Cl)cc1,–,–,–,–,-21.6
COCC(=O)N(C)C[C@H]1Oc2ncc(C#C[C@@H](C)O)cc2C(=O)N([C@@H](C)CO)C[C@H]1C,·,–,·,·,–
Cc1ccc(S(=O)(=O)N(C)C[C@@H]2OCCCC[C@H](C)Oc3ccc(NC(=O)Nc4c(C)noc4C)cc3C(=O)N([C@@H](C)CO)C[C@H]2C)cc1,·,–,·,·,–
CCCNC(=O)N1CC2(CN(S(C)(=O)=O)C2)c2c(n(C)c3cc(OC)ccc23)[C@H]1CO,·,–,·,·,–
Cc1cc(SCc2ccc(Cl)cc2Cl)nc(=O)[nH]1,–,–,–,–,-30.7
Cc1ccccc1CN1C(=O)c2ccccc2Sc2ccc(C(=O)O)cc21,–,·,–,–,-34
NC(=O)c1nn(-c2ccc(Cl)cc2Cl)c(=O)cc1O,–,44,–,–,–
COc1ccc(Cn2cc(C(=O)O)c(=O)c3ccccc32)cc1,–,43.2,–,–,–
CC(=O)NC[C@@H]1[C@@H](c2ccc(-c3cccc(F)c3)cc2)[C@H](CO)N1C(C)=O,·,–,·,·,–
O=c1[nH]c(NCCO)nc2c1C1(CCCCC1)Cc1ccccc1-2,–,·,–,–,·
O=[N+]([O-])c1ccc(C[n+]2cccc3c4ccccc4ccc32)cc1,–,43.2,–,–,–
Cc1c(/C=N\NC(=O)c2ccc(F)cc2)cnn1C,–,·,–,–,·
COc1ccc(-n2c(=O)c3ccccc3c3ccccc3c2=O)c(OC)c1,–,–,–,–,–
C=CCn1c(C)cc(C2=NNC(=Nc3ccc(C)cc3)SC2)c1C,–,43.1,–,–,–
COC(=O)N/N=C/c1ccc(OS(=O)(=O)c2ccc(C)cc2)c(OC)c1,–,·,–,–,-28
O=C(NC1CCCCC1)[C@@H]1[C@@H](CO)[C@@H]2Cn3c(ccc(-c4ccccc4)c3=O)[C@H]1N2,·,·,·,·,–
O=C(N[C@H]1CC[C@@H](CCNS(=O)(=O)c2cccc(Cl)c2)O[C@H]1CO)c1ccncc1,·,–,·,·,–
O=C1C2C3C=CC(C3)C2S(=O)(=O)C2C3C=CC(C3)C12 (centres undefined),–,42.9,–,–,–
COc1ccc2c(CN3CCCC3)cc(=O)oc2c1,–,–,–,–,–
Cc1ccc2c(C)c(C(=O)NCc3ccc(S(N)(=O)=O)cc3)oc2c1C,–,43,–,–,–
c1ccc(Cn2c(NCc3ccccn3)nc3ccccc32)cc1,–,43.5,–,–,–
Nc1nc2cc3c(cc2cc1C(=O)NCCc1c[nH]c2ccccc12)OCO3,–,–,–,–,-25.0
Nc1nc2ccccc2n1C(=O)c1ccccc1,–,43.0,–,–,–
Cc1ccc(-c2ccc([C@@H]3[C@H]4CN(C(=O)c5cccnc5)CC(=O)N4[C@H]3CO)cc2)cc1,·,–,·,·,–
CCC(=O)N[C@H]1C=C[C@@H](CC(=O)OC)O[C@@H]1CO,·,–,·,·,–
SMILES,ADAM17 inh,FGF22 binding,ADAM10 inh,KLK7 zymogen act,rRNA inh HTS
O=C(c1c[nH]c2ccccc12)N1CCN(Cc2ccccc2)CC1,–,42.9,–,–,–
CC(C)NC(=O)N1[C@@H]2CN(CC(F)(F)F)C[C@H]1C2c1ccc(Br)cc1 (some centres undefined),·,·,·,·,–
COc1ccc(N2CCN(Cc3nc(Cc4cccc(F)c4)no3)C(C)C2)cc1 (centres undefined),–,·,–,–,-23
O=C(Nc1ccc(-c2nc3ccccc3[nH]2)cc1)C1CCCO1 (centres undefined),–,8.6,–,–,–
O=C(C[C@@H]1C=C[C@@H](NC(=O)C2CCOCC2)[C@@H](CO)O1)Nc1nccs1,·,·,·,·,–
CN1C(=O)c2cc(NC(=O)C3CCCC3)ccc2OC[C@@H]2O[C@@H](CC(=O)O)CC[C@H]21,·,–,·,·,–
CCCNC(=O)N(C)C[C@@H]1Oc2cc(C#Cc3ccccn3)ccc2S(=O)(=O)N([C@@H](C)CO)C[C@@H]1C,·,–,·,·,–
Cc1cccc(S(=O)(=O)N2CCCCN3[C@H](CO)[C@@H](c4ccc(C#C[C@H](C)O)cc4)[C@@H]3C2)c1,·,–,·,·,–
COc1ccc2c3c(n(C)c2c1)[C@H](CO)N(C(=O)Nc1ccc(F)cc1)CC31CCN(C(=O)NC2CCCC2)CC1,·,–,·,·,–
CCOc1ccc(S(=O)(=O)N2CCCCC2)cc1NC(=O)C1CCCC1,–,43.5,–,–,–
Cc1nc(C)c(-c2csc(Nc3ccccn3)n2)s1,–,–,–,–,–
O=C(CN1CCCC1)Nc1ccc(F)cc1,–,43.3,–,–,–
CNC[C@@H]1Oc2ccc(NC(=O)Nc3ccc(OC)cc3)cc2CC(=O)N([C@@H](C)CO)C[C@H]1C,·,–,·,·,–
Cc1noc(C)c1NC(=O)Nc1ccc2c(c1)C(=O)N([C@@H](C)CO)C[C@@H](C)[C@@H](CN(C)C(=O)Nc1c(C)noc1C)OCCCC[C@@H](C)O2,·,–,·,·,–
Cc1ccc(S(=O)(=O)N2CCOC2CNC(=O)C(=O)NCCc2c[nH]c3ccccc23)cc1 (centres undefined),–,44,–,–,–
c1ccc(CN2CCN(C3CCCSc4ccccc43)CC2)cc1 (centres undefined),–,–,–,–,-30.5
Cc1cc(C)c2nc(N(CCCN(C)C)C(=O)c3ccc4c(c3)OCCO4)sc2c1,–,–,–,–,-28
Cc1cc(C)c(C#N)c(SCc2nc3ccccc3c(=O)[nH]2)n1,–,–,–,–,–
O=C(Nc1cccc(-c2cn3ccccc3n2)c1)c1ccccc1,–,–,–,–,-31.5
CN1C(=O)c2cc(NC(=O)Nc3ccc(F)cc3)ccc2OC[C@H]2O[C@@H](CC(=O)NC3CCC3)CC[C@H]21,·,–,·,·,–
COc1ccc(N2CC(C(=O)Nc3nc4ccc(F)cc4s3)CC2=O)c(OC)c1 (centres undefined),–,–,–,–,-30.5
O=C(/C=C/c1ccccc1)NCC(=O)N/N=C/c1ccccc1[N+](=O)[O-],–,43,–,–,·
NC(=O)N/N=C/c1ccccc1OC(=O)c1ccccc1Br,–,42.9,–,–,–
O=C(O)CN1C(=O)CSC1=S,–,–,–,–,–
COc1ccc(S(=O)(=O)N2CCCCN3[C@H](CO)[C@H](c4ccc(C#CC(C)C)cc4)[C@H]3C2)cc1,·,–,·,·,–
Cc1ccc2[nH]c(C(=O)N3CCCC(Nc4ccc(F)cc4)C3)cc2c1 (centres undefined),–,–,–,–,-34
Cn1cccc1CC(=O)NNC(=O)Nc1ccc(Cl)cc1,–,44.4,–,–,–
Cc1ccc2c(c1)C=CC(C#N)N2C(=O)c1ccccc1 (centres undefined),–,–,–,–,–
Cc1ccccc1CSCc1nc2ccccc2[nH]1,–,–,–,–,-22.2
COc1ccc(C2N(S(=O)(=O)c3ccc(C)cc3)CCN2S(=O)(=O)c2ccc(C)cc2)cc1,–,·,–,–,–
